# Experimental data: PubChem BioAssay (NCI)
# About 79,000 compounds went through this panel and 15% of them were active in at least one assay; those are over-represented in the sample as a whole. Values without a mark were called inactive. Activity calls are given as the source filed them. Cut-off read from the data, not from the text of the source: active = growth inhibition above about 70%; inactive = the rest.
# Legend:
# [1] = NCI Yeast Anticancer Drug Screen. Data for the rad52 strain (AID 147);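 note: 0% = growth of vehicle-treated control cultures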; conditions: S. cerevisiae rad52 mutant growth inhibition, active compounds read high
# Procedure, shortened: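 Growth of repair-deficient yeast cells was compared between compound-treated and vehicle-treated cultures to give percent inhibition.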
# [2] = NCI Yeast Anticancer Drug Screen. Data for the rad50EPP+ strain (AID 151);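 note: 0% = growth of vehicle-treated control cultures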; conditions: S. cerevisiae rad50 mutant strain, active compounds read high
# Procedure, shortened: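 Measured: growth inhibition of rad50EPP+ yeast. Reference: vehicle-treated controls. Screen uses strains with defined genetic alterations in DNA damage repair or cell cycle control.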
# [3] = NCI Yeast Anticancer Drug Screen. Data for the mgt1 strain (AID 153); conditions: S. cerevisiae mgt1 mutant growth inhibition, active compounds read high
# Procedure, shortened: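 Compounds were applied to mgt1 mutant yeast, and growth was then compared against vehicle-treated control cultures to give percent inhibition.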
# [4] = NCI Yeast Anticancer Drug Screen. Data for the rad50 strain (AID 155);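 note: 0% = growth of vehicle-only cultures of the same strain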; conditions: S. cerevisiae rad50 strain growth inhibition, active compounds read high
# Procedure, shortened: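 Cells are treated with compound, grown, and their growth is then scored against vehicle-only cultures of the same repair-deficient yeast strain.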
# [5] = NCI Yeast Anticancer Drug Screen. Data for the mec2-1 strain (AID 157); conditions: S. cerevisiae mec2-1 strain, active compounds read high
# Procedure, shortened: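 Compounds were applied to mec2-1 yeast cells. Their growth was then compared with that of vehicle-treated cultures to give growth inhibition.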
# [6] = NCI Yeast Anticancer Drug Screen. Data for the rad14 strain (AID 159);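 note: 0% = growth of vehicle-treated control cultures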; conditions: S. cerevisiae rad14 strain growth inhibition, active compounds read high
# Procedure, shortened: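 Readout: yeast growth inhibition, referenced to vehicle-only cultures. Strain bears a defined alteration in DNA damage repair.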
# [7] = NCI Yeast Anticancer Drug Screen. Data for the sgs1 mgt1 strain (AID 161);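 note: 0% = growth of cultures given vehicle only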; conditions: S. cerevisiae sgs1 mgt1 strain, active compounds read high
# Procedure, shortened: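 Compounds are added to genetically altered yeast, and growth is compared with cultures given vehicle alone to give percent inhibition.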
# [8] = NCI Yeast Anticancer Drug Screen. Data for the CLN2oe strain (AID 163);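 note: 0% = growth of vehicle-only control cultures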; conditions: S. cerevisiae CLN2oe strain, active compounds read high
# Procedure, shortened: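 Cells of an engineered yeast line with disturbed cell-cycle regulation are treated with compound. Inhibition of growth is then calculated relative to the vehicle-treated reference.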
# [9] = NCI Yeast Anticancer Drug Screen. Data for the cln2 rad14 strain (AID 165);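 note: 0% = growth equal to vehicle treated cultures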; conditions: S. cerevisiae cln2 rad14 strain, active compounds read high
# Procedure, shortened: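 Strain: cln2 rad14 yeast, altered in cell cycle control and DNA damage repair. Read-out: growth inhibition vs vehicle.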
# [10] = NCI Yeast Anticancer Drug Screen. Data for the bub3 strain (AID 167); conditions: S. cerevisiae bub3 mutant strain, active compounds read high
# Procedure, shortened: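 Part of a panel of yeast mutants defective in DNA damage repair or cell cycle regulation. Each strain is grown with compound, and inhibition is calculated relative to solvent-treated cultures.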
# [11] = NCI Yeast Anticancer Drug Screen. Data for the wt2 strain (AID 169);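 note: 0% = growth of vehicle-treated yeast cultures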; conditions: S. cerevisiae wt2 strain growth inhibition, active compounds read high
# Procedure, shortened: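 Growth of compound-treated yeast is measured and expressed as inhibition relative to vehicle-only controls.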
# [12] = NCI Yeast Anticancer Drug Screen. Data for the mlh1 strain (AID 171);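 note: 0% = growth of vehicle-treated control cultures of the same strain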; conditions: S. cerevisiae mlh1 strain growth inhibition, active compounds read high
# Procedure, shortened: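 Test agents were incubated with yeast bearing a defined DNA damage repair or cell cycle control alteration; values are growth inhibition normalised to vehicle-treated cultures.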
# [13] = NCI Yeast Anticancer Drug Screen. Data for the mlh1 rad18 strain (AID 175); conditions: S. cerevisiae mlh1 rad18 strain growth inhibition, active compounds read high
# Procedure, shortened: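 A repair-deficient yeast strain is exposed to test compound, and growth is scored relative to vehicle-treated controls.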
# [14] = NCI Yeast Anticancer Drug Screen. Data for the rad18 strain (AID 177); conditions: S. cerevisiae rad18 mutant growth inhibition, active compounds read high
# Procedure, shortened: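 DNA-repair-defective yeast; compound treatment; growth inhibition scored against vehicle.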
# [15] = NCI Yeast Anticancer Drug Screen. Data for the wt1 strain (AID 149);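 note: 0% = growth of vehicle-treated wt1 cultures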; conditions: S. cerevisiae wt1 strain (SPY 50644) growth inhibition, active compounds read high
# Procedure, shortened: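 The wt1 strain was treated with compounds, and growth was compared with vehicle-treated cultures to give inhibition.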
# [16] = NCI Yeast Anticancer Drug Screen. Data for the sgs1 strain (AID 173);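 note: 0% = growth of vehicle-only control cultures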; conditions: S. cerevisiae sgs1 mutant, active compounds read high
# Procedure, shortened: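 Strain with an altered DNA repair or cell cycle pathway exposed to compound. Growth then measured. Value = inhibition versus vehicle control.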
# [17] = at 5.0 µM (retest, dose inferred, filed as 0.5)
# [18] = at 50.0 µM (retest, dose inferred, filed as 5.0)
smiles,measurement,setting,value
COc1ccc(/C=C(/C)[N+](=O)[O-])cc1,growth inhibition,[1]; at 1.2 µM,8%
same,growth inhibition,[1]; at 3.7 µM,36%
same,growth inhibition,[1]; at 11.0 µM,81% (active)
same,growth inhibition,[1]; at 33.0 µM,95% (active)
same,growth inhibition,[1]; at 100.0 µM,99% (active)
same,growth inhibition,[2]; at 1.2 µM,57%
same,growth inhibition,[2]; at 3.7 µM,83% (active)
same,growth inhibition,[2]; at 11.0 µM,94% (active)
same,growth inhibition,[2]; at 33.0 µM,97% (active)
same,growth inhibition,[2]; at 100.0 µM,99% (active)
same,growth inhibition,[3]; at 1.2 µM,-22%
same,growth inhibition,[3]; at 3.7 µM,-17%
same,growth inhibition,[3]; at 11.0 µM,0%
same,growth inhibition,[3]; at 33.0 µM,80% (active)
same,growth inhibition,[3]; at 100.0 µM,99% (active)
same,growth inhibition,[4]; at 1.2 µM,-10%
same,growth inhibition,[4]; at 3.7 µM,23%
same,growth inhibition,[4]; [17],49%
same,growth inhibition,[4]; at 11.0 µM,79% (active)
same,growth inhibition,[4]; at 33.0 µM,94% (active)
same,growth inhibition,[4]; [18],94% (active)
same,growth inhibition,[4]; at 50.0 µM,80.3% (active)
same,growth inhibition,[4]; at 100.0 µM,99% (active)
same,growth inhibition,[5]; at 1.2 µM,-44%
same,growth inhibition,[5]; at 3.7 µM,-51%
same,growth inhibition,[5]; [17],16%
same,growth inhibition,[5]; at 11.0 µM,-34%
same,growth inhibition,[5]; at 33.0 µM,78% (active)
same,growth inhibition,[5]; [18],98% (active)
same,growth inhibition,[5]; at 50.0 µM,90.3% (active)
same,growth inhibition,[5]; at 100.0 µM,99% (active)
same,growth inhibition,[6]; at 1.2 µM,-20%
same,growth inhibition,[6]; at 3.7 µM,-25%
same,growth inhibition,[6]; at 11.0 µM,-24%
same,growth inhibition,[6]; at 33.0 µM,69%
same,growth inhibition,[6]; at 100.0 µM,99% (active)
same,growth inhibition,[7]; [17],28%
same,growth inhibition,[7]; [18],85% (active)
same,growth inhibition,[7]; at 50.0 µM,87.8% (active)
same,growth inhibition,[8]; at 1.2 µM,-3%
same,growth inhibition,[8]; at 3.7 µM,-10%
same,growth inhibition,[8]; at 11.0 µM,-9%
same,growth inhibition,[8]; at 33.0 µM,71% (active)
same,growth inhibition,[8]; at 100.0 µM,99% (active)
same,growth inhibition,[9]; [17],37%
same,growth inhibition,[9]; [18],94% (active)
same,growth inhibition,[9]; at 50.0 µM,60%
same,growth inhibition,[10]; at 1.2 µM,-27%
same,growth inhibition,[10]; at 3.7 µM,-28%
same,growth inhibition,[10]; [17],28%
same,growth inhibition,[10]; at 11.0 µM,-6%
same,growth inhibition,[10]; at 33.0 µM,93% (active)
same,growth inhibition,[10]; [18],99% (active)
same,growth inhibition,[10]; at 50.0 µM,90.8% (active)
same,growth inhibition,[10]; at 100.0 µM,98% (active)
same,growth inhibition,[11]; at 1.2 µM,-5%
same,growth inhibition,[11]; at 3.7 µM,-4%
same,growth inhibition,[11]; at 11.0 µM,-1%
same,growth inhibition,[11]; at 33.0 µM,59%
same,growth inhibition,[11]; at 100.0 µM,99% (active)
same,growth inhibition,[12]; at 1.2 µM,-12%
same,growth inhibition,[12]; at 3.7 µM,-16%
same,growth inhibition,[12]; at 11.0 µM,-2%
same,growth inhibition,[12]; at 33.0 µM,97% (active)
same,growth inhibition,[12]; at 100.0 µM,99% (active)
same,growth inhibition,[13]; [17],22%
same,growth inhibition,[13]; [18],99% (active)
same,growth inhibition,[13]; at 50.0 µM,81.5% (active)
same,growth inhibition,[14]; at 1.2 µM,-14%
same,growth inhibition,[14]; at 3.7 µM,-8%
same,growth inhibition,[14]; at 11.0 µM,-17%
same,growth inhibition,[14]; at 33.0 µM,42%
same,growth inhibition,[14]; at 100.0 µM,99% (active)
COC(COC(=O)N1CCN(C=O)CC1)C1=C(N2CC2)C(=O)C(C)=C(N2CC2)C1=O (stereo not drawn),growth inhibition,[1]; at 1.2 µM,4%
same,growth inhibition,[1]; at 3.7 µM,18%
same,growth inhibition,[1]; at 11.0 µM,30%
same,growth inhibition,[1]; at 33.0 µM,66%
same,growth inhibition,[1]; at 100.0 µM,79% (active)
same,growth inhibition,[15]; at 1.2 µM,10%
same,growth inhibition,[15]; at 3.7 µM,12%
same,growth inhibition,[15]; at 11.0 µM,22%
same,growth inhibition,[15]; at 33.0 µM,39%
same,growth inhibition,[15]; at 100.0 µM,47%
same,growth inhibition,[4]; at 1.2 µM,17%
same,growth inhibition,[4]; at 3.7 µM,35%
same,growth inhibition,[4]; [17],64%
same,growth inhibition,[4]; at 11.0 µM,43%
same,growth inhibition,[4]; at 33.0 µM,53%
same,growth inhibition,[4]; [18],22%
same,growth inhibition,[4]; at 50.0 µM,35.3%
same,growth inhibition,[4]; at 100.0 µM,79% (active)
same,growth inhibition,[5]; at 1.2 µM,-6%
same,growth inhibition,[5]; at 3.7 µM,1%
same,growth inhibition,[5]; [17],19%
same,growth inhibition,[5]; at 11.0 µM,6%
same,growth inhibition,[5]; at 33.0 µM,36%
same,growth inhibition,[5]; [18],35%
same,growth inhibition,[5]; at 50.0 µM,32.9%
same,growth inhibition,[5]; at 100.0 µM,67%
same,growth inhibition,[6]; at 1.2 µM,4%
same,growth inhibition,[6]; at 3.7 µM,1%
same,growth inhibition,[6]; at 11.0 µM,6%
same,growth inhibition,[6]; at 33.0 µM,39%
same,growth inhibition,[6]; at 100.0 µM,74% (active)
same,growth inhibition,[7]; [17],-8%
same,growth inhibition,[7]; [18],26%
same,growth inhibition,[7]; at 50.0 µM,40.4%
same,growth inhibition,[10]; at 1.2 µM,-18%
same,growth inhibition,[10]; at 3.7 µM,-3%
same,growth inhibition,[10]; [17],-2%
same,growth inhibition,[10]; at 11.0 µM,-4%
same,growth inhibition,[10]; at 33.0 µM,10%
same,growth inhibition,[10]; [18],1%
same,growth inhibition,[10]; at 50.0 µM,-10.2%
same,growth inhibition,[10]; at 100.0 µM,18%
same,growth inhibition,[11]; at 1.2 µM,-27%
same,growth inhibition,[11]; at 3.7 µM,-33%
same,growth inhibition,[11]; at 11.0 µM,-25%
same,growth inhibition,[11]; at 33.0 µM,-17%
same,growth inhibition,[11]; at 100.0 µM,-2%
same,growth inhibition,[12]; at 1.2 µM,-7%
same,growth inhibition,[12]; at 3.7 µM,-32%
same,growth inhibition,[12]; at 11.0 µM,-9%
same,growth inhibition,[12]; at 33.0 µM,17%
same,growth inhibition,[12]; at 100.0 µM,38%
same,growth inhibition,[16]; at 1.2 µM,20%
same,growth inhibition,[16]; at 3.7 µM,14%
same,growth inhibition,[16]; at 11.0 µM,24%
same,growth inhibition,[16]; at 33.0 µM,40%
same,growth inhibition,[16]; at 100.0 µM,64%
same,growth inhibition,[13]; [17],23%
same,growth inhibition,[13]; [18],74% (active)
same,growth inhibition,[13]; at 50.0 µM,79.4% (active)
same,growth inhibition,[14]; at 1.2 µM,26%
same,growth inhibition,[14]; at 3.7 µM,59%
same,growth inhibition,[14]; at 11.0 µM,79% (active)
same,growth inhibition,[14]; at 33.0 µM,89% (active)
same,growth inhibition,[14]; at 100.0 µM,93% (active)
